Results filed as inconclusive are left out. Calls of active or inactive are those of the source. The call rests on the fitted dose curve; in most records, active means well fitted inhibition curve with a large enough effect; inconclusive means small, poorly fitted or top-dose-only effect; inactive means no such curve, though single readings can be large or run the other way.
Test: qHTS assay for measurement of the activity of small molecule inhibitors on Zika virus induced Caspase-3 activity in human iPSC derived neural progenitor cells (hNPCs) (AID 1224857); further: % of control where 0% means no effect; nearly all actives have a fitted effect of over 65% in size
Settings: hNPCs ZIKV-induced caspase-3/7, Caspase-Glo luminescence, 6 h; series mostly up to 45.7 µM; activity change, negative = inhibition: at the top concentration
Outline: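 Caspase-3/7 induction by a 6-hour ZIKV infection was quantified with a luminescent Caspase-Glo 3/7 reagent incubated 30 minutes at room temperature. Compounds were preincubated with hNPCs for 1 hour; inhibition was calculated against uninfected and infected control wells.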

SMILES | activity change, negative = inhibition
Cc1ncc([N+](=O)[O-])n1C | 1.56% (inactive)
OC1(c2ccc(Cl)cc2)CCNCC1 | 62.9% (inactive)
Nc1nc(=O)n([C@@H]2O[C@H](CO)[C@@H](O)[C@@H]2F)cc1I | 25.8% (inactive)
CCCCCCCCCCCCCC[N+](C)(C)C | -17.7% (inactive)
O=C(COCCOCCOCC(=O)Nc1c(I)cc(I)c(C(=O)O)c1I)Nc1c(I)cc(I)c(C(=O)O)c1I | -5.47% (inactive)
CC1CCCCN1CCCOC(=O)c1ccc(OC2CCCCC2)cc1 (stereo not drawn) | -0.857% (inactive)
CCCCCCCCCCCCCCCCCCNC(=O)OC1CCN(C(=O)OC[C@H](COC(=O)N(Cc2cccc[n+]2CC)C(=O)c2ccccc2OC)OC)CC1 | -10.8% (inactive)
CC[C@@]1(O)C(=O)OCc2c1cc1n(c2=O)Cc2c-1nc1ccccc1c2/C=N/OC(C)(C)C | 106% (inactive)
CCN(CC)CCOc1ccc(/C(=C(\Cl)c2ccccc2)c2ccccc2)cc1 | 164% (inactive)
CC[N+]1(CC)CCC(=C(c2ccccc2)c2ccccc2)C1C (stereo not drawn) | 4.34% (inactive)
NS(=O)(=O)c1cc(C(=O)NN2C[C@H]3[C@H]4CCC(C4)[C@H]3C2)ccc1Cl | -4.46% (inactive)
Cc1ccc(CCn2c3c(c4cc(Cl)ccc42)CN(C)CC3)cn1 | 22.3% (inactive)
O=C1OC2(c3ccccc31)c1cc(I)c(O)c(I)c1Oc1c2cc(I)c(O)c1I | -12.6% (inactive)
Nc1nnnn1-c1ccccc1 | -5.09% (inactive)
CCCCCCCCCCCCCCCC[n+]1ccccc1 | 1.23% (inactive)
C/C(=C1\CCOC(=O)S1)N(C=O)Cc1cnc(C)nc1N | -11.5% (inactive)
COc1cc(C(=O)OC(COCCC(C)C)CN2CCOCC2)cc(OC)c1OC (stereo not drawn) | -3.41% (inactive)
Cc1oc(=O)oc1COC(=O)[C@@H]1N2C(=O)[C@@H](NC(=O)[C@H](N)c3ccccc3)[C@H]2SC1(C)C | -17.1% (inactive)
